PubChem BioAssay AID720517 (National Center for Advancing Translational Sciences (NCATS), 2013)
Records with an inconclusive call do not appear. Where a call stands in place of a potency, no number is given. The source made the active and inactive calls. The call rests on the fitted dose curve; in most records, active means well fitted activation curve with a large enough effect; inconclusive means small, poorly fitted or top-dose-only effect; inactive means flat fitted curve, though single readings scatter.

Assay: qHTS for Inhibitors of Cell Surface uPA Generation: FP59 Counterscreen for Cherry-picked Compounds
Conditions: FP59 anthrax toxin cytotoxicity counterscreen, cells; series mostly up to 115 µM
Potency means the concentration at half of the fitted maximal effect.

SMILES	Potency
Cc1ccc(NC(=O)CCCn2c(=S)[nH]c3ccsc3c2=O)cc1C	inactive
CN(C)S(=O)(=O)c1ccc(NC(=O)COC(=O)CC2CC3CCC2C3)cc1 (centres undefined)	inactive
CC1(C)Oc2ccc3ccc(=O)oc3c2[C@@H](O)[C@H]1O	inactive
CC(=O)Nc1c2c(nn1-c1cccc(C)c1)CSC2	inactive
Cc1ccc(C)c(-c2ccc(=O)n(Cc3c(F)cccc3Cl)n2)c1	inactive
COc1ccc(C2=C/C(=C\c3ccccc3OC(C)=O)C(=O)O2)cc1	inactive
CCc1ccc(OCC(=O)N(Cc2cccs2)C2CCS(=O)(=O)C2)cc1 (centres undefined)	inactive
COCCCN1CC23C=CC(O2)C(C(=O)O)C3C1=O (centres undefined)	inactive
O=C(COC(=O)/C=C/c1cccc(F)c1)Nc1ccccc1	inactive
COc1cc(NS(=O)(=O)c2ccc(NC(=S)NC(=O)COc3ccccc3OC)cc2)nc(OC)n1	inactive
CCOC(=O)C1(CC2CCCCO2)CCN(Cc2nccn2-c2cccc(C)c2)CC1 (centres undefined)	inactive
CC(C)C1Oc2ccccc2N(CC(=O)NC2CCCCC2)C1=O (centres undefined)	58.5 µM (active)
COc1cc(F)ccc1S(=O)(=O)n1c(C)nc2ccccc21	inactive
Cc1ccc(C)c(N2N=C(C(=O)N(CC(C)C)c3c(N)n(Cc4ccccc4)c(=O)[nH]c3=O)CCC2=O)c1	inactive
C=CCNC(=S)NCC=C	inactive
COC(=O)[C@]1(Cc2ccccc2)N[C@H](CN(C)C(=O)c2ccccc2)[C@@H]2C(=O)N(Cc3ccccc3)C(=O)[C@@H]21	inactive
COc1ccc2c(ccn2S(=O)(=O)c2ccccc2)c1	inactive
CN(C)S(=O)(=O)c1cccc(C(=O)OCC(=O)NCc2ccc3c(c2)OCO3)c1	inactive
O=C1[C@H]2[C@@H](c3ccc(F)cc3)N3C(=O)N(c4ccccc4)C(=O)[C@@]3(Cc3ccc(Cl)cc3)[C@H]2C(=O)N1C1CCCCC1	inactive
C[N+]1(CC(O)c2ccccc2)CCCCCC1 (centres undefined)	inactive

SMILES	Potency
O=C(NCc1ccccn1)C1CCN(C(=O)c2cc3sccc3n2Cc2ccc(F)cc2)CC1	inactive
O=C(NC(=O)c1ccccc1)Nc1cccc(S(=O)(=O)N2CCCCC2)c1	inactive
CCNC(=S)NNC(=O)c1ccncc1	inactive
O=C(NCCCN1CCCC1=O)c1cccc(Oc2ccccc2)c1	inactive
C[C@@H](CSc1ccccc1)CN1CC[C@H](O)CCC1=O	inactive
COc1ccccc1NC(=O)COc1ccc(C(=O)NCc2ccccc2)cc1OC	inactive
C[C@H]1CN([C@@H](C)CO)C(=O)c2cccc(NC(=O)c3cnccn3)c2O[C@@H]1CN(C)S(=O)(=O)c1ccc(F)cc1	inactive
COc1ccc(NS(=O)(=O)c2cc(NS(=O)(=O)c3cc(C(=O)O)ccc3OC)ccc2C)cc1	inactive
NC(=O)c1cc2c3ccccc3ccn2c1-c1ccccc1	inactive
CC(C)C(NC(=O)Cc1ccccc1)C(=O)N1CCN(c2cccc(Cl)c2)CC1 (centres undefined)	inactive
COc1ccc(-c2sc3ccccc3c2C#CCO)cc1	inactive
CC(C)OC(=O)c1ccc(N2CCN(c3ccccc3F)CC2)nc1	inactive
CC(C)(C)S(=O)(=O)N1C[C@H]2CC/C=C\C/C(c3ccccc3)=C\2[C@@H]1CCO	inactive
CN(CC(=O)NCCCn1ccnc1)S(=O)(=O)c1ccc(Cl)cc1	inactive
Cc1cc(C)c(NC(=O)Cn2nnc(C(=O)NCc3ccc4c(c3)OCO4)c2N)c(C)c1	inactive
CCCOC(=O)CSC1=C(C#N)C(c2ccccc2Cl)CC(=O)N1 (centres undefined)	inactive
COc1ccc(-c2csc(NC(C)c3nc4cc(C(=O)NCCCO)ccc4n3Cc3ccc(C)cc3)n2)cc1 (centres undefined)	inactive
COc1cc(C(=O)Nc2nnc(C)s2)cc(OC)c1OC	inactive
O=C(COC(=O)c1cccc([N+](=O)[O-])c1)NNC(=O)c1cccs1	inactive
